# Test results: PubChem BioAssay
# Calls of active or inactive are those of the source.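 The calls were made as follows, unless noted: active = mean z-score across replicates of 1.96 or higher in either the MELAS or the Rieske mutant cell line; inactive = the rest.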
# Legend:
# [1] = sensitizers of A549 cells to miR-34 induction, primary screen, imaging, A549 dox-inducible miR-34, nuclei and caspase counts (AID 1347080;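 active = compounds whose cell count with miR-34 switched on is under 0.7 times the count with it off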); conditions: A549 miR-34 inducible, Hoechst nuclei count, 48 h
# [2] = survival rescue of mitochondrial mutant cells in low glucose, primary screen, MELAS cybrids, Rieske KO mouse fibroblasts, CellTiter-Glo (AID 1508586);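 also: z relative to plate mean and SD of compound and empty wells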
# [3] = stronger effect = lower value, cell number ratio, induced over uninduced
# [4] = measured here: relative caspase fold change +Dox/-Dox
# [5] = measured here: total cells with miR-34 induction, stronger effect = lower value
# [6] = measured here: total cells without miR-34 induction
# [7] = MELAS cybrid survival, CellTiter-Glo 48 h, stronger effect = higher value
# [8] = Rieske KO mouse fibroblast survival, CellTiter-Glo 72 h
# Also: test concentration not given here.
SMILES,"fold change [1, 3]","fold change [1, 4]","cell count [1, 5]","cell count [1, 6]","z-score [2, 7]","z-score [2, 8]"
CNC(=O)c1cccc(-c2ccc3c(N4CCOCC4C)nc(N4CCOCC4C)nc3n2)c1 (centres undefined),1 (inactive),0.416,3420,3410,3.83 (active),-2.15
CCN=C1N[C@@H]2C(O)C(O)C(CO)O[C@@H]2S1 (some centres undefined),0.935 (inactive),0.487,8710,9320,-0.533 (inactive),-0.988
O=C(CCCS)NC1CCN(C(=O)COc2ccc(Cl)cc2Cl)CC1,0.885 (inactive),0.313,7910,8940,-0.37 (inactive),1.05
CCOC(=O)Nc1cc(-c2ccc(C)c(NS(C)(=O)=O)c2)nn2c(C)nnc12,1.01 (inactive),0.716,4010,3970,-0.585 (inactive),-4.44
C=CCc1ccc(O)c(-c2cc(CC=C)ccc2O)c1,0.923 (inactive),0.657,7490,8120,0.173 (inactive),-0.0672
O=C(Nc1ccccc1Br)NC1CCN(c2ccc(C(F)(F)F)cn2)C1 (centres undefined),0.944 (inactive),0.559,9350,9910,-0.215 (inactive),0.944
NC(=O)NN=Cc1ccc([N+](=O)[O-])o1,0.88 (inactive),0.871,7280,8270,-0.0834 (inactive),-0.616
CCNc1nc(Nc2cc(F)c(C(=O)N3CCOCC3)cc2OC)ncc1C(F)(F)F,0.9 (inactive),0.418,8080,8970,-0.325 (inactive),-0.142
CC1C[C@H]2[C@@H]3CC(F)C4=CC(=O)C=C[C@]4(C)[C@]3(F)C(O)C[C@]2(C)[C@@]1(O)C(=O)CO (some centres undefined),0.843 (inactive),1.01,4530,5380,-0.358 (inactive),-0.303
CCNC(=O)CCCC=CCC1C(O)CC(O)C1C=CC(O)CCc1ccccc1 (centres undefined),0.925 (inactive),0.991,6700,7250,-0.401 (inactive),-0.137
C=C1C[C@@]2(O)O[C@@]3(CC2C(C)C)C(C)CC[C@@H]13 (some centres undefined),0.988 (inactive),0.924,9960,10100,-0.407 (inactive),0.387
CCN(C)C(=O)Oc1cccc(C(C)N(C)C)c1 (centres undefined),0.91 (inactive),0.79,8110,8910,-0.173 (inactive),0.451
C[C@]12CCC(=O)C=C1CC[C@@H]1[C@H]2C(O)C[C@@]2(C)[C@H]1CC[C@@]2(O)C(=O)CO (some centres undefined),0.923 (inactive),0.886,5230,5670,-0.31 (inactive),-0.201
C#C[C@@]1(O)CC[C@H]2[C@@H]3CCC4=CC(=O)CC[C@@H]4[C@@H]3CC[C@@]21CC,0.929 (inactive),0.428,7310,7880,-0.214 (inactive),0.0474
CC(C)(O)CCC(O)[C@](C)(O)C1CC[C@@]2(O)C3=CC(=O)[C@@H]4CC(O)C(O)C[C@]4(C)[C@@H]3CC[C@]12C (some centres undefined),0.992 (inactive),0.932,10200,10300,-0.354 (inactive),0.685
CCCCC(=O)OC1CC[C@H]2[C@@H]3CCc4cc(O)ccc4[C@@H]3CC[C@]12C (some centres undefined),0.855 (inactive),0.887,7760,9080,-0.195 (inactive),-0.141
COc1ccc(-c2ccc3c(N4CCOCC4C)nc(N4CCOCC4C)nc3n2)cc1CO (centres undefined),0.853 (inactive),1.28,2360,2770,5.74 (active),-3.07
CN(C)C1C(=O)C(C(N)=O)=C(O)[C@@]2(O)C(=O)C3=C(O)c4c(O)ccc(Cl)c4C(O)[C@H]3C[C@@H]12 (some centres undefined),0.836 (inactive),1.66,6970,8340,3.28 (active),5.13
CCCC(Nc1nc(-c2ccc(NC(=O)NCC)c(OC)c2)ncc1C)c1cccnc1 (centres undefined),1.06 (inactive),0.656,1450,1370,2.93 (active),-1.09
C[C@]12CC[C@H]3c4ccc(O)cc4CC[C@H]3[C@@H]1CC(O)C2O (some centres undefined),0.884 (inactive),0.677,8910,10100,-0.421 (inactive),-0.251
CNC1C(O)C(NC)[C@H]2O[C@@]3(O)C(=O)CC(C)O[C@H]3O[C@@H]2C1O (some centres undefined),1.01 (inactive),0.997,9590,9460,-0.277 (inactive),0.762
C=C(C)C1CC[C@]2(C(=O)O)CC[C@]3(C)[C@H](CC[C@@H]4[C@@]5(C)CCC(O)C(C)(C)[C@@H]5CC[C@]43C)[C@@H]12 (some centres undefined),0.87 (inactive),0.918,6780,7790,-0.0804 (inactive),-0.141

SMILES,"fold change [1, 3]","fold change [1, 4]","cell count [1, 5]","cell count [1, 6]","z-score [2, 7]","z-score [2, 8]"
OCc1ccc(OC2OC(CO)C(O)C(O)C2O)cc1 (centres undefined),0.984 (inactive),0.233,8280,8420,-0.247 (inactive),-0.122
CNc1nc(Nc2cnn(C3CCN(C4COC4)CC3F)c2Cl)ncc1C(F)(F)F (centres undefined),0.967 (inactive),0.45,8480,8760,-0.354 (inactive),0.843
Cc1c(Cc2ccc3ccccc3n2)c2cc(F)ccc2n1CC(=O)O,0.985 (inactive),0.424,6920,7030,0.326 (inactive),-0.0715
CCCN(CCc1cccs1)C1CCc2c(O)cccc2C1 (centres undefined),0.911 (inactive),0.584,8660,9500,-0.281 (inactive),-0.2
COC(=O)NC(C(=O)NC(Cc1ccccc1)C(O)CN(Cc1ccc(-c2ccccn2)cc1)NC(=O)C(NC(=O)OC)C(C)(C)C)C(C)(C)C (centres undefined),0.891 (inactive),0.981,6490,7280,-0.349 (inactive),0.446
Cc1nc(NC(=O)N2CCCC2C(N)=O)sc1-c1csc(C(C)(C)C)n1 (centres undefined),0.968 (inactive),0.607,6880,7100,-0.368 (inactive),0.104
CC(=O)O[C@@]1(C(C)=O)CC[C@H]2[C@@H]3C=C(Cl)C4=CC(=O)C5CC5[C@]4(C)[C@@H]3CC[C@@]21C (some centres undefined),0.94 (inactive),0.713,7720,8210,-0.351 (inactive),0.528
CCC(=O)NCCC1CCc2ccc3c(c21)CCO3 (centres undefined),0.931 (inactive),4.33,8720,9370,-0.89 (inactive),0.046
Cc1cc(CS(=O)(=O)c2ccccc2)cc(OCc2ccc(CN3CCCC3CO)cc2)c1 (centres undefined),0.932 (inactive),0.28,7820,8380,0.0407 (inactive),0.831
CCC(C)Nc1cc(C(=O)NC2CC3CCC(C2)N3c2ccc(C(=O)C3CC3)cn2)c(C)cc1C(N)=O (centres undefined),0.94 (inactive),0.437,2340,2490,2.2 (active),-1.06
C#CCC(c1nc2cc(Cl)ccc2c(=O)n1Nc1ccccc1)N(CCCN)C(=O)c1cccc(Cl)c1F (centres undefined),0.689 (active),0.42,882,1280,1.61 (inactive),0.152
CC1(C)S[C@H]2C(NC(=O)C(NC(=O)N3CCN(S(C)(=O)=O)C3=O)c3ccccc3)C(=O)N2C1C(=O)O (some centres undefined),0.882 (inactive),0.658,7720,8750,-0.292 (inactive),-0.225
O=C(Nc1cc(C(F)(F)F)ccc1N1CCCCC1)c1ccncc1,0.916 (inactive),0.317,7440,8120,-0.391 (inactive),1.41
C=CCNC1=C2CC(C)CC(OC)C(O)C(C)C=C(C)C(OC(N)=O)C(OC)C=CC=C(C)C(=O)NC(=CC1=O)C2=O (centres undefined),1.02 (inactive),1.05,1870,1820,1.58 (inactive),-0.477
CN1CCN(C(=O)c2cc3cc(Cl)ccc3[nH]2)CC1,1 (inactive),0.614,8330,8310,-0.282 (inactive),-0.0205
CC1(C)OC2C[C@H]3[C@@H]4CCC5=CC(=O)C=C[C@]5(C)[C@]4(F)C(O)C[C@]3(C)[C@@]2(C(=O)CO)O1 (some centres undefined),0.812 (inactive),1.01,5100,6270,-0.349 (inactive),-0.501
O=C(C=Cc1ccc(CN(CCO)CCc2c[nH]c3ccccc23)cc1)NO,0.866 (inactive),0.616,944,1090,-0.188 (inactive),-2.63
COc1cc(F)c(C(C)C)cc1-c1ccc(C(F)(F)F)cc1CN1C(=O)OC(c2cc(C(F)(F)F)cc(C(F)(F)F)c2)C1C (centres undefined),0.899 (inactive),0.917,8290,9220,-0.143 (inactive),0.372
CC1C(NC(=O)C(=NOC(C)(C)C(=O)O)c2csc(N)n2)C(=O)N1S(=O)(=O)O (centres undefined),0.929 (inactive),0.823,7110,7650,-0.398 (inactive),0.579
CCC1C(=O)N(C)c2cnc(Nc3ccc(C(=O)NC4CCN(C)CC4)cc3OC)nc2N1C1CCCC1 (centres undefined),1.18 (inactive),0.761,1360,1150,1.18 (inactive),-1.35
CCC(C)CC(C)CCCCCCCCC(=O)NC1CC(O)C(NCCN)NC(=O)[C@@H]2C(O)CCN2C(=O)[C@@H](C(O)CCN)NC(=O)[C@H](C(O)C(O)c2ccc(O)cc2)NC(=O)[C@@H]2CC(O)CN2C(=O)[C@H](C(C)O)NC1=O (some centres undefined),0.95 (inactive),0.316,7980,8400,-0.141 (inactive),0.0344
CC(C)C1C(=O)NC(CCCN=C(N)N)C(=O)NCC(=O)NC(CC(=O)O)C(=O)NC(Cc2ccccc2)C(=O)N1C (centres undefined),0.841 (inactive),0.758,304,361,0.703 (inactive),-0.232
